According to paper PMC12136788:
Substitutions are numbered along the chain they refer to. Over roughly 24,000 sequences, “enrichment r” has its median near 0.99; the highest 2% begin near 3.7. Only a selection was taken, and the highest values are over-represented in it overall.

T1: UNK ZnF1-3 (human, UniProt Q9C0B0 31-174)
T1 sequence: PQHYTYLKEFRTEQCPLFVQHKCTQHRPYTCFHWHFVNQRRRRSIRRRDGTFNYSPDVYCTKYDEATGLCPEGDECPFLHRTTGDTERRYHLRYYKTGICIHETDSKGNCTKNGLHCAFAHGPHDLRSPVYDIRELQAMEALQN

B1: 132431906_132432936_2116_CDS_ENSG00000170606_ENST00000304858|human|control|control (ssRNA)
RNA: GGGAGUUCUACAGUCCGACGAUCUCUCAUUUCAUACACAUAUUCCUCCACUGCGUUCUUAGCAUCAUUCCGCUCCUUCUCCAGUUUAUCCUGCAUGAUCAUCUUACCCUCAUUUUCAAUGUACAAGUUGAGCAUCUCUCUGUCCAACAGAGGAUUGAGCAUCA
B2: 96523144_96524318_649_CDS_ENSMUSG00000031751_ENSMUST00000053766|mouse|control|control (ssRNA)
RNA: GGGAGUUCUACAGUCCGACGAUCGGAAAGGUAUUCAAAUCUGUCUUUGCAGAGCUGAACCAUCAGAUGCAGGAAGACAAGUCCAGCAAACCAGAGGCACCACAUCACCACUUCCUCCACAGUCUGGACAUUCAGCACUCCAAACAACAGAGGAUUGAGCAUCA
B3: chr18:33606911:33606912:-_ENSG00000141425_ENST00000399022|hu_mus|FALSE|FALSE (ssRNA)
RNA: GGGAGUUCUACAGUCCGACGAUCUUCCAAUUUAUGUUCUUUCUCUGCAAGGGCUUCCUUUUGACAACGAAGAAAAUCUGCUAACAUUCGGGUGAGUUGCUUUCUAUCAUCUAUUUCUGCCGCCAGUCUGCCAUUAUAAUCUGCCAACAGAGGAUUGAGCAUCA
B4: chr12:48362563:48362564:+_ENSG00000134291_ENST00000256686|hu_hu|hu_hu_hu_mus_False|58_88 (ssRNA)
RNA: GGGAGUUCUACAGUCCGACGAUCUCCGUCAAGCCCUUCGAUAGACCCAUAGACUCUAAACUGUAAUCACUUUGUAUUUCUAAAAAAAAGAAACGCCAAAAACUUUCCAAAAAGCGGGGGUGGGGUGAGGCGGGAGGGGGAGGUCAACAGAGGAUUGAGCAUCA
B5: 419052_420092_3597_CDS_ENSG00000073614_ENST00000399788|human|control|control (ssRNA)
RNA: GGGAGUUCUACAGUCCGACGAUCUUCUAUUAGUUCUUUUACUUUUUUCCUCCUAUUUUUGCCACUCCCAUAUACACCAAUGUCGGUCCGGGGGCUCAGCACCUGUAACAAUGUAUGGCUAGAAUUCUUCUUAAGAAACGUCCGCAACAGAGGAUUGAGCAUCA
B6: chr7:888068:888069:+_ENSG00000164828_ENST00000456758|hu_hu|motif|central (ssRNA)
RNA: GGGAGUUCUACAGUCCGACGAUCUUGAACUAAAAAUGAUGAAAAAGAUGAUGCAGUGUAUCUGGCCAGCCACAAAAUCCGGUUCACGUAGAAAGACGCACCGCAUUUUUGAUUCCUGUCCCUAGAAUAAACUCUCGACACGGGCAACAGAGGAUUGAGCAUCA
B7: chr19:40639365:40639366:-_ENSMUSG00000025007_ENSMUST00000025979|mus_mus|motif|central (ssRNA)
RNA: GGGAGUUCUACAGUCCGACGAUCGGCUGCCACCUGGGGUAGACAGUCAGGGCGAGACUCAAAGAUCACCAGUAAAACACCGGUUGGGACAGUCACUUGUUCUAACUCCAGGUUUUUGGCAAUCCGAGUCCGGCGCAGGACGCGCAACAGAGGAUUGAGCAUCA
B8: chr2:168997265:168997266:-_ENSG00000198648_ENST00000355999|hu_mus|motif|central (ssRNA)
RNA: GGGAGUUCUACAGUCCGACGAUCUUUAUUCCGUGUAACAUCACCCCCUGUGGCUAAGAAUGCGCUUACUCCAAAAUCUGCGGUUUGUACUGAGCCAUCCUCACCCAGAAGAAUAUUUCCAGCUUUCAAAUCCCUAUGGAUCUGCAACAGAGGAUUGAGCAUCA
B9: chr2:202488911:202488912:-_ENSG00000155755_ENST00000286196|hu_mus|hu_hu_hu_mus_False|18_48 (ssRNA)
RNA: GGGAGUUCUACAGUCCGACGAUCAUUGAAACAUUUUUCAUAAUCUCCAGUAGCAUUUCAGCAUUAUGUAACAAAAGCUCAAUUGUAAAUACACAUGUCUUAUAAAAAUACACUUAAAUUUAAAAACGGGGAGCGCAGGCGCCACAACAGAGGAUUGAGCAUCA
B10: chr2:202488911:202488912:-_ENSG00000155755_ENST00000286196|hu_mus|hu_hu_hu_mus_False|8_18 (ssRNA)
RNA: B9 RNA with C93U, A94G, G96A, G127A, G128A, G129A, G130A, G132U, C133G, C135G
B11: chr2:27806210:27806211:+_ENSMUSG00000026837_ENSMUST00000028280|mus_mus|FALSE|FALSE (ssRNA)
RNA: GGGAGUUCUACAGUCCGACGAUCUGUGGUUUCUCUGGCAGCUUCCACUGGCUUCUGAGUAGGGGCAGGCUCCUUUCCCGGGUCUUCAGGGUCUUCAUAAUAUGGAUACUCAUAGUAAUAGGUCUCACCCUCUCCUUCUGGGUACAACAGAGGAUUGAGCAUCA
B12: chr2:202488911:202488912:-_ENSG00000155755_ENST00000286196|hu_mus|hu_hu_hu_mus_False|8_8 (ssRNA)
RNA: GGGAGUUCUACAGUCCGACGAUCAUUGAAACAUUUUUCAUAAUCUCCAGUAGCAUUUCAGCAUUAUGUAACAAAAGCUCAAUUGUAAAUACAUGUAUCUUAUAAAAAUACACUUAAAAACACGAGUAAAAAUGGGAGGCGCCACAACAGAGGAUUGAGCAUCA
B13: chr19:47150976:47150977:-_ENSG00000197380_ENST00000391916|hu_hu|motif|central (ssRNA)
RNA: GGGAGUUCUACAGUCCGACGAUCACUGGGGAGUCACCAUCGUCAUAAUAAAUACAGUAAUUUUAAAAAAGAAAAAAAAUACGGGAUUGGAACAGCUGAGGGUCAUCAGGCUUCCCCCAUUCCCUCUCACAGGGAGUGGGGGUCCAACAGAGGAUUGAGCAUCA
B14: chr1:229631779:229631780:-_ENSG00000069248_ENST00000261396|hu_hu|motif|central (ssRNA)
RNA: GGGAGUUCUACAGUCCGACGAUCUAAUUCCCAUUUACUGAUGUUUGAACUCGUCAGGCUAUAAAAGCUUGAUCUCUCUCGGUCCCAGAGAACACUUGAAAGUGUGAGAUCACUACUAGGAGAUAAAAUUCCAAAAAGAGAAGACAACAGAGGAUUGAGCAUCA
B15: chr2:202488911:202488912:-_ENSG00000155755_ENST00000286196|hu_mus|hu_hu_hu_mus_False|1_18 (ssRNA)
RNA: B9 RNA with C93U, A94G, G96A, G137C, G138A, C139A, G140A, C141U, C142A, A143C
B16: chrX:140365796:140365797:-_ENSMUSG00000031285_ENSMUST00000033642|mus_mus|mus_mus_mus_hu_False|48_108 (ssRNA)
RNA: GGGAGUUCUACAGUCCGACGAUCCUUCUCAUUACUUAGUGCCUGCAAGGUUCUGGUUCGGUAGAAGCUACAGUGGGCGCUGUGAGUGGGACUUGGAAACCCAUUCAUCCGGGAGCCUCGCAUGUUCCUGGAUGUCUUAUCUCUCAACAGAGGAUUGAGCAUCA

Molecular target: T1, UNK ZnF1-3
Test: nsRBNS (natural sequence RNA bind-n-seq); RBNS binding buffer (assumed for nsRBNS): 25 mM Tris pH 7.5, 150 mM KCl, 3 mM MgCl2, 0.01% Triton X-100, 500 ug/ml BSA, 20 U/ml SUPERase-In, 4 C; UNK is unkempt and MSI1 is Musashi-1; names of the RNAs are library labels; protein concentration not given here; high values mean tight binding

Binder | binding signal [enrichment R]
B1 | 0.774
B2 | 2.02
B3 | 0.802
B4 | 1.85
B5 | 0.677
B6 | 1.34
B7 | 1.58
B8 | 0.927
B9 | 3.69
B10 | 6.76
B11 | 0.892
B12 | 0.957
B13 | 6.05
B14 | 1.07
B15 | 3.65
B16 | 0.604
